PubChem BioAssay AID1159580 (chemical genetic matrix, 2015)
“And” between values parts separate entries of the source, which are not always exact repeats. Identical values can stand only once. Out of some 5,500 compounds screened, about 2,000 (36%) were called active. Another 18% or so got no clear call; they are omitted. Cut-off read from the data, not from the text of the source: active = normalized growth mostly below about 0.91 (no sharp cut-off); inconclusive = no clear call, values can overlap the other calls; inactive = mostly above about 0.92. This is one part of the list.

Test: chemical genetic growth profiling, strain panel (AID 1159580);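 note: tested at 20 µM; growth read once vehicle control cultures reached saturation at 30 °C; 1 = growth at the plate median or of vehicle wells; lower values mean less growth of the strain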
Conditions: S. cerevisiae deletion strains, growth OD

Measured: normalized growth

O=C(O)c1cc(=O)c2c(Cl)cc(Cl)cc2[nH]1
inactive: locus YAL013W, strain DEP1, stronger effect = lower value 1 | locus YAL021C, strain ccr4, stronger effect = lower value 1 | locus YAL026C, strain drs2, stronger effect = lower value 1.02 | locus YAL030W, strain snc1, stronger effect = lower value 1.02 | locus YAL040C, strain CLN3, stronger effect = lower value 0.995 | locus YBL061C, strain skt5, stronger effect = lower value 1.01 | locus YBR009C, strain hhf1, stronger effect = lower value 1 | locus YBR021W, strain FUR4, stronger effect = lower value 1 | locus YBR023C, strain chs3, stronger effect = lower value 1.02 | locus YBR171W, strain sec66, stronger effect = lower value 1.01 | locus YBR229C, strain ROT2, stronger effect = lower value 1.01 | locus YBR231C, strain swc5, stronger effect = lower value 1.02 | locus YBR279W, strain paf1, stronger effect = lower value 1.01 | locus YCL011C, strain gbp2, stronger effect = lower value 1.01 | locus YCL016C, strain dcc1, stronger effect = lower value 1.01 | locus YCL029C, strain bik1, stronger effect = lower value 1.01 | locus YCL061C, strain MRC1 (second series), stronger effect = lower value 0.998 | locus YCL061C, strain MRC1, stronger effect = lower value 1.02 | locus YCL069W, strain vba3, stronger effect = lower value 1 | locus YCR088W, strain abp1, stronger effect = lower value 1.01 | locus YDL005C, strain med2, stronger effect = lower value 1.01 | locus YDL035C, strain GPR1, stronger effect = lower value 1.01 | locus YDL040C, strain nat1, stronger effect = lower value 1.01 | locus YDL074C, strain BRE1, stronger effect = lower value 1 | locus YDL101C, strain DUN1, stronger effect = lower value 1.01 | locus YDL134C, strain PPH21, stronger effect = lower value 1.02 | locus YDL185W, strain tfp1, stronger effect = lower value 1.01 | locus YDL192W, strain arf1, stronger effect = lower value 1.02 | locus YDR001C, strain nth1, stronger effect = lower value 1.01 | locus YDR069C, strain doa4, stronger effect = lower value 1.02 | locus YDR101C, strain arx1, stronger effect = lower value 1.03 | locus YDR137W, strain rgp1, stronger effect = lower value 1.02 | locus YDR150W, strain NUM1, stronger effect = lower value 0.999 | locus YDR159W, strain sac3, stronger effect = lower value 1.01 | locus YDR162C, strain NBP2, stronger effect = lower value 1.02 | locus YDR195W, strain ref2 1.02 | locus YDR297W, strain sur2, stronger effect = lower value 1.01 | locus YDR318W, strain mcm21, stronger effect = lower value 1.02 | locus YDR334W, strain swr1, stronger effect = lower value 1.01 | locus YDR335W, strain msn5, stronger effect = lower value 1.01 | locus YDR363W, strain ESC2, stronger effect = lower value 0.974 | locus YDR388W, stronger effect = lower value 1.01 | locus YDR392W, strain spt3, stronger effect = lower value 0.979 | locus YDR502C, strain sam2, stronger effect = lower value 1.01 | locus YEL003W, strain gim4, stronger effect = lower value 1.01 | locus YEL037C, strain rad23, stronger effect = lower value 1.01 | locus YEL061C, strain CIN8 (second series), stronger effect = lower value 1.01 | locus YEL061C, strain CIN8, stronger effect = lower value 1 | locus YER002W, strain NOP16, stronger effect = lower value 1 | locus YER015W, strain faa2, stronger effect = lower value 1.02 | locus YER016W, strain bim1, stronger effect = lower value 1.01 | locus YER110C, stronger effect = lower value 1.03 | locus YER111C, strain swi4, stronger effect = lower value 1.02 | locus YER155C, strain BEM2 (second series), stronger effect = lower value 1.03 | locus YER155C, strain BEM2, stronger effect = lower value 0.994 | locus YER167W, strain BCK2, stronger effect = lower value 1 | locus YFR010W, strain ubp6, stronger effect = lower value 1.02 | locus YGL078C, strain dbp3, stronger effect = lower value 1.01 | locus YGL086W, strain mad1, stronger effect = lower value 1.02 | locus YGL167C, strain pmr1, stronger effect = lower value 1.02 | locus YGL173C, strain kem1, stronger effect = lower value 1.02 | locus YGL227W, strain vid30, stronger effect = lower value 1.01 | locus YGL240W, strain doc1, stronger effect = lower value 1.02 | locus YGL248W, strain PDE1, stronger effect = lower value 1.01 | locus YGL253W, strain hxk2, stronger effect = lower value 1.02 | locus YGR078C, strain PAC10, stronger effect = lower value 1 | locus YGR135W, strain pre9, stronger effect = lower value 1.03 | locus YGR229C, strain SMI1, stronger effect = lower value 1.05 and 0.981 | locus YGR252W, strain gcn5, stronger effect = lower value 1 | locus YHR013C, strain ard1, stronger effect = lower value 0.987 | locus YHR027C, strain rpn1, stronger effect = lower value 1.02 | locus YHR030C, strain SLT2, stronger effect = lower value 1 | locus YHR079C, strain IRE1 (second series), stronger effect = lower value 1.01 | locus YHR094C, strain hxt1, stronger effect = lower value 1.02 | locus YHR129C, strain ARP1, stronger effect = lower value 1.01 | locus YHR142W, strain chs7, stronger effect = lower value 1.02 | locus YHR200W, strain rpn10, stronger effect = lower value 1.01 | locus YIL066C, strain RNR3, stronger effect = lower value 1.01 | locus YIL073C, strain SPO22, stronger effect = lower value 1.04 | locus YIL125W, strain kgd1, stronger effect = lower value 1.01 | locus YIR030C, strain dcg1, stronger effect = lower value 1.01 | locus YJL092W, strain hpr5, stronger effect = lower value 1.01 | locus YJL095W, strain BCK1 (second series), stronger effect = lower value 1.01 | locus YJL095W, strain BCK1, stronger effect = lower value 0.998 | locus YJL115W, strain asf1, stronger effect = lower value 1.01 | locus YJL129C, strain trk1, stronger effect = lower value 1.01 | locus YJL134W, strain LCB3, stronger effect = lower value 1.01 | locus YJL154C, strain vps35, stronger effect = lower value 1.01 | locus YJL164C, strain tpk1, stronger effect = lower value 1.01 | locus YJL166W, strain qcr8, stronger effect = lower value 1.02 | locus YJL168C, strain set2, stronger effect = lower value 1.02 | locus YJL187C, strain SWE1 (second series), stronger effect = lower value 1
